A selection: hits, their analogues and other compounds. The true share with any hit is near 0.35%.
AT treatment: candidate therapy for ataxia-telangiectasia. Potency, µM (series often up to 57.5 µM), usual class: activators. actives 0.19% (n = 320,000). AID 485349. F2112 A-T fibroblasts, KAP-1 phosphorylation AlphaLISA; neocarzinostatin DNA damage 30 min before lysis; note: nearly all actives have a fitted effect of over 45% in size
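hTERT-immortalized A-T patient fibroblasts (F2112), 500 cells/well in OPTI-MEM, 1% FBS, got compounds for 60 min, then NCS for 30 min at 37C. Lysates were then assayed for phospho-KAP-1 by AlphaLISA (anti-pKAP1 donor, anti-KAP1 acceptor beads), 6 hr at 25C.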
LDHA block: blocks human lactate dehydrogenase A | P00338 | actives 0.15% (n = 480,000) | activity change, % (values are at about 110 or 230 µM) | purified LDHA, NADH/diaphorase-resazurin fluorescence; hits give low values; in the data active = activity change below about -30%; inconclusive = mostly about -25% to -30%
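Human LDH5 (2 nM) was incubated with 0.06 mM NADH and 0.2 mM pyruvate for 5 min at room temperature in Tris pH 7.4. Remaining NADH was coupled through diaphorase/resazurin, and resorufin fluorescence was read at 0 and 20 min.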
Anesthetic bind: binds horse apoferritin like a general anesthetic | Potency, µM (titrated, usually from 77.5 µM), hits mostly inhibitors | AID 485281 | actives 0.074% (n = 350,000) | apoferritin/1-aminoanthracene competitive binding, fluorescence; note: nearly all actives have a fitted effect of over 20% in size
Target sequence (P02791 2-175 limits assumed): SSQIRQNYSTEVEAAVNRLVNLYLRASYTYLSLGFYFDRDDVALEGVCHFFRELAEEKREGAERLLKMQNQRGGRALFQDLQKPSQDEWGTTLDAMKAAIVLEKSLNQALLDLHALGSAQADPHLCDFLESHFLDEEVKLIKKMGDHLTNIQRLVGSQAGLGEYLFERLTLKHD
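Steps: apoferritin (10 uM) was premixed with half-saturated 1-AMA in PBS, compounds were pin-transferred, plates stood 10 min at room temperature, fluorescence was read at 380/535 nm, and curves were fitted with a Hill equation.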
RGS4 inh: inhibitors of human regulator of G protein signaling 4 | Potency, µM (highest dose often 114 µM), most hits filed as inhibitors | Transcreener GDP fluorescence polarization, RGS4-accelerated GTP hydrolysis | actives 0.039% (n = 390,000) | P49798; note: nearly all actives have a fitted effect of over 75% in size
Target sequence (P49798 whole entry, looked up): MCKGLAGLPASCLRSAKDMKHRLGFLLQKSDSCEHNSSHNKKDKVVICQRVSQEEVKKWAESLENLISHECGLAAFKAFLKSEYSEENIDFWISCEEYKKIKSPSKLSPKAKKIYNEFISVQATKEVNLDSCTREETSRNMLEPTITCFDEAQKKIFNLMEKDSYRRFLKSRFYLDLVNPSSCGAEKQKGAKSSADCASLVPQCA
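MLSMR compounds (23 nl, pin-transferred) preincubated 10 min at room temperature with a 500nM (2x) first reagent, then RGS4 at 900nM (2x) plus Transcreener GDP mix added; fluorescence polarization (620/688 nm) read before and after 90 min at 30 °C.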
Numbers stand for hits. Unless noted, calls come from the whole dose curve; as a rule, active = well fitted curve in the direction sought with a large enough effect; inconclusive = small, poorly fitted or top-dose-only effect, or another doubt; inactive = no such curve, though single readings can be large; an effect the other way counts as inactive or inconclusive.

CCCCCNc1c2c(nc3ccccc13)CC(C)(C)CC2=O was read as LDHA block inactive.
Screening COC(=O)C(C)N1C(=O)S/C(=C/c2ccc(C)o2)C1=O (stereo not drawn) returned LDHA block inactive.
`Nc1nc(-c2cccc(Br)c2)cs1` gave AT treatment inactive, LDHA block inactive, Anesthetic bind 31.6µM and RGS4 inh inactive.
Screening CC1=CC(=O)c2ccc3c4c(ccc1c24)CC3 returned LDHA block inactive.
For CCc1ccc(NC(=O)CNCc2ccc(OC)c(OC)c2)cc1 the results were AT treatment 0.71µM, LDHA block inactive, Anesthetic bind inactive and RGS4 inh inactive.
For Cc1cc(C)n(-c2ccc(S(=O)(=O)N3CCOCC3)cc2[N+](=O)[O-])n1 the results were AT treatment 40µM, LDHA block inactive, Anesthetic bind inactive and RGS4 inh inactive.
For N#CNC(=O)c1ccc(-n2cccc2/C=C2\NC(=O)N(CC(=O)Nc3ccccc3F)C2=O)cc1 the results were LDHA block inactive.
Screening O=C1OCCN1C(=O)[C@H]1[C@H](c2ccc(Cl)cc2)C(c2cccc(Cl)c2)=NN1c1ccccc1 returned AT treatment 35µM, LDHA block inactive, Anesthetic bind inactive and RGS4 inh inactive.
`O=C(O)C=Cc1ccc(Cn2ccnc2)cc1` gave RGS4 inh 2.7µM.
Cc1cccc(NC(=O)c2nc[nH]c2C(=O)N[C@@H](C)C(=O)OC(C)(C)C)c1 was read as AT treatment inactive, LDHA block inactive, Anesthetic bind 18µM and RGS4 inh inactive.
Screening Cc1ccccc1Oc1ccc2c(c1)[C@@H]1C[C@H](N(C)C(=O)c3cccnc3)[C@H]([C@H](C)O)C(=O)N1CC2 returned LDHA block -32.
`CN(C)c1ccc(NC2=C(Cl)C(=O)c3ccccc3C2=O)cc1` gave AT treatment inactive, LDHA block inactive, Anesthetic bind inactive and RGS4 inh inactive.
`Cc1ccc(CN2CCC(N3CC(C)OC(C)C3)CC2)cc1` (stereo not drawn) gave AT treatment inactive, LDHA block -32, Anesthetic bind inactive and RGS4 inh inactive.
For Clc1cccc(OCCN2CCOCC2)c1 the results were AT treatment inactive, LDHA block -34.2, Anesthetic bind inconclusive and RGS4 inh inactive.
CCN1CCN(CCOc2ccc(Cl)cc2)CC1 was read as AT treatment inactive, LDHA block -33.9, Anesthetic bind inactive and RGS4 inh inactive.
For Cc1cc(C)cc(CC2CC(=O)N(c3nc(C)cc(C)n3)C2=O)c1 (stereo not drawn) the results were AT treatment inactive, LDHA block inactive, Anesthetic bind 5.6µM and RGS4 inh inactive.
For Cc1nonc1OC(C)CNc1ccc([N+](=O)[O-])cc1 (stereo not drawn) the results were AT treatment inactive, LDHA block inactive, Anesthetic bind 31.6µM and RGS4 inh inactive.
Screening O=C(Nc1cccnc1Cl)c1cc2c(s1)-c1ccccc1OC2 returned AT treatment inactive, LDHA block inactive, Anesthetic bind inactive and RGS4 inh inactive.
`CCOc1cccc(/C=C/c2ccc3cccc(O)c3n2)c1OC` gave AT treatment 7.9µM, LDHA block inactive, Anesthetic bind inactive and RGS4 inh inactive.
`O=C(Nc1ccc(Cl)c(Cl)c1)c1ccc(Cn2c(=O)[nH]c3ccsc3c2=O)cc1` gave AT treatment inactive, LDHA block -32, Anesthetic bind inactive and RGS4 inh inactive.
`O=C(CN1CCN(S(=O)(=O)c2ccccc2F)CC1)N1CCc2ccccc2C1` gave AT treatment inactive, LDHA block -47 and RGS4 inh inactive.
Brc1cccc(OCCN2CCOCC2)c1 was read as AT treatment inactive, LDHA block inactive, Anesthetic bind inactive and RGS4 inh inactive.
For COc1ccc2cc(C(=O)N3CCN(S(=O)(=O)c4ccc(C)cc4)CC3)c(C)nc2c1 the results were LDHA block inactive.
`O=C(c1cccs1)n1nc(-c2ccco2)nc1SCc1ccccc1` gave AT treatment inactive, LDHA block inactive, Anesthetic bind 28µM and RGS4 inh inactive.
Screening Cc1ccc(NC(=O)/C(C#N)=C\c2ccccc2OC(F)F)cc1 returned LDHA block inactive.
Screening O=C(c1ccncc1)N1CCN(Cc2c[nH]c3ccccc23)CC1 returned LDHA block inactive.
CNC(=S)N/N=C/c1ccc2c(c1)OCCO2 was read as AT treatment 3.5µM, LDHA block inactive, Anesthetic bind inactive and RGS4 inh inactive.
`CN=c1scc(-c2ccccc2)n1C` gave LDHA block inactive.
For CCSC1=C(C#N)C(c2ccc(C)cc2)C2=C(CCCC2=O)N1 (stereo not drawn) the results were LDHA block inactive.
Screening Cc1cc(C)c2nc(Nc3nc(C(C)C)cc(=O)[nH]3)nc(C)c2c1 returned LDHA block -32.
Screening Cc1ccc(CN(C)C(=O)COc2ccc3ccc(=O)oc3c2)cc1 returned LDHA block inactive.
Screening Cc1ccc(OCc2ccc(-c3nc(C#N)c(N4CCC(C(N)=O)CC4)o3)o2)cc1 returned LDHA block inactive.
`C=CCn1c(NCCCOC)nc2c1c(=O)[nH]c(=O)n2C` gave LDHA block -35.
`Cc1cc(C(=O)NNC(=S)NC(=O)c2ccccc2)cs1` gave LDHA block inactive.
CCCn1c(=O)c2ccc(C(=O)NCC(C)C)cc2n2c(SCc3ccc(F)cc3)nnc12 was read as LDHA block -34.
CCOc1ccc(C2/C(=C(\O)c3ccc(C)c(F)c3)C(=O)C(=O)N2Cc2ccco2)cc1OC (stereo not drawn) was read as LDHA block inactive.
Cc1nn(C)c(C)c1CNCc1cccnc1N1CCOCC1 was read as LDHA block -38.5.
For CCCn1nc(NC(C)=O)c2cc3cccc(C)c3nc21 the results were AT treatment 14.1µM, LDHA block inactive, Anesthetic bind inactive and RGS4 inh inactive.
`CSc1ccccc1N=CC1=C(O)CC(C)(C)CC1=O` gave AT treatment inactive, LDHA block inactive, Anesthetic bind inactive and RGS4 inh inactive.
`CCC(=O)N(C)CCc1cc2c(c(OC)c1/C=N/Nc1ccc(C(=O)O)cc1)OCO2` gave AT treatment 39.8µM, LDHA block inactive, Anesthetic bind inactive and RGS4 inh inactive.
`CSc1ccc(CN2CCC(N3CC(C)OC(C)C3)CC2)cc1` (stereo not drawn) gave AT treatment inactive, LDHA block inactive, Anesthetic bind inactive and RGS4 inh inactive.
`Cc1cccc2c(C(=O)O)cc(-c3ccc(Cl)s3)nc12` gave LDHA block inactive.
CCc1cc(OCCN(C)C)ccc1Cl was read as AT treatment inactive, LDHA block -35, Anesthetic bind inactive and RGS4 inh inactive.
